# This is part of a sample that, as a whole, favours compounds with a hit. Of some 83,000 tested, about 20% had one in any assay.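 Single-concentration screen, 48 h exposure, 96-well plates. Endpoint: percent growth. Below 10 = active.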 A number with no mark means an inactive call. Activity calls are given as the source filed them.
# Tests used:
# Experiment in all cases: NCI-60 one-dose screen, 48 h (100 = growth as untreated, 0 = no growth, -100 = all killed)
# Settings in all cases: 10 µM unless noted
# NCI-H23 lung = tested on: NCI-H23 lung
# NCI-H226 lung = tested on: NCI-H226 lung
# NCI-H322M lung = tested on: NCI-H322M lung
# HOP-62 NSCLC = tested on: HOP-62 NSCLC
# NCI-H460 lung = tested on: NCI-H460 lung
# NCI-H522 lung = tested on: NCI-H522 lung
# A549/ATCC NSCLC = tested on: A549/ATCC NSCLC
# 786-0 renal = tested on: 786-0 renal
# COLO 205 colon = tested on: COLO 205 colon
# DU-145 prostate = tested on: DU-145 prostate
# K-562 leukemia = tested on: K-562 leukemia
# MALME-3M melanoma = tested on: MALME-3M melanoma
# MDA-MB-231 breast = tested on: MDA-MB-231 breast
# SF-268 CNS = tested on: SF-268 CNS
# SF-295 CNS = tested on: SF-295 CNS
# SF-539 CNS = tested on: SF-539 CNS
# UACC-257 melanoma = tested on: UACC-257 melanoma
# RXF 393 renal = tested on: RXF 393 renal
# M14 melanoma = tested on: M14 melanoma
Structure (SMILES),growth (NCI-H23 lung),growth (NCI-H226 lung),growth (NCI-H322M lung) [%],growth (HOP-62 NSCLC),growth (NCI-H460 lung),growth (NCI-H522 lung),growth (A549/ATCC NSCLC) [%],growth (786-0 renal),growth (COLO 205 colon),growth (DU-145 prostate),growth (K-562 leukemia),growth (MALME-3M melanoma),growth (MDA-MB-231 breast),growth (SF-268 CNS) [%],growth (SF-295 CNS),growth (SF-539 CNS),growth (UACC-257 melanoma),growth (RXF 393 renal),growth (M14 melanoma)
COc1cc(/C=C2\C(=O)Nc3cc(Cl)ccc32)ccc1OCc1ccc(F)cc1,101%,91.2%,98.2,95.9%,99%,92.9%,110,108%,110%,104%,97.7%,92.7%,92.1%,101,97.1%,95%,109%,,
COc1ccc(-n2c(SCc3n[nH]c(=S)o3)nc3ccc(Cl)cc3c2=O)cc1,99%,77.6%,97.6,97.2%,103%,87.6%,97.7,94.1%,114%,96.3%,99.6%,95.3%,94.6%,92.1,97.3%,91.5%,102%,89.5%,112%
CCOC(=O)c1c(Nc2ccccc2)nn2c(-c3ccccc3)ccnc12,86.2%,85.3%,94.2,101%,97.9%,87.9%,92.4,86.6%,99.5%,97.5%,63.8%,105%,82.4%,113,92.9%,92.5%,112%,,110%
C=C(C=O)[C@@H]1CC[C@]2(C)[C@H](C(=O)C=C3[C@H]4C[C@](C)(C(=O)OC)CC[C@]4(C)CC[C@]32C)[C@@]1(C)CCC#N,4.93% (active),-53.6% (active),109,41.2%,32.4%,52.5%,104,13.6%,86.4%,6.32% (active),5.75% (active),-49.8% (active),-19% (active),32,28.4%,-29.1% (active),-13.6% (active),,
O=C1CCC(N2C(=O)c3ccc(NS(=O)(=O)c4ccccc4OC(F)(F)F)cc3C2=O)C(=O)N1 (configuration not stated),107%,44.7%,46.1,6.09% (active),115%,69.3%,78.7,47.6%,20.5%,108%,65.8%,7.28% (active),6.46% (active),43.2,56.9%,79.7%,107%,,
O=C1C(c2ccccc2)=C(N2CCc3ccccc32)OC1(Cl)Cl,60.1%,89.2%,86.3,98.1%,88.2%,75.3%,85,60.1%,-8.41% (active),69.4%,8.28% (active),-27.3% (active),82%,83.1,83.6%,75.8%,91.4%,33.3%,62.2%
Cc1ccc(N2C(=O)/C(=C/C=C/c3ccco3)SC2=S)cc1,98.9%,102%,96.4,95.9%,88.9%,81.8%,86.3,104%,94.3%,100%,61.2%,91.4%,94.9%,105,99.1%,101%,88.3%,74.6%,103%
COc1ccc2[nH]cc(/C=N/Nc3nc4ccccc4s3)c2c1,67.6%,75.6%,79.2,62.9%,32.1%,28.5%,52.4,52.9%,80.4%,60.3%,24.3%,98.4%,67.2%,55.9,58.5%,70.5%,81.9%,60.8%,52%
Cn1cc(-c2nc(N)nnc2-c2c[nH]c3ccccc23)c2cc(Br)ccc21,17%,60.3%,41.9,45.9%,12.6%,-2.27% (active),50.8,43.5%,9.53% (active),18.6%,11.6%,40.8%,34.2%,39.6,-7.74% (active),6.14% (active),72.1%,7.61% (active),6.36% (active)
COc1ccc2[nH]cc(-c3csc4nc(-c5ccccc5)cn34)c2c1,30.8%,31.4%,64.6,24.5%,2.01% (active),-34% (active),29.9,51.6%,-32.6% (active),18.4%,11.2%,54.2%,20.8%,41.1,-2.19% (active),-6.33% (active),60.4%,-15.7% (active),11.6%
CNc1ncc2cc(-c3ccc(-c4ncccc4F)cc3Cl)c(=O)n(CC3OCC(N)CO3)c2n1 (configuration not stated),78.4%,64.3%,79.5,47.1%,102%,75.7%,57.1,56.9%,46.4%,63.3%,78.8%,,10.8%,24.8,74.3%,67.4%,93%,-9.68% (active),87.9%
Cc1cc(C)cc(C(=O)Nc2cccc(C#Cc3cccc4[nH]nc(N)c34)c2)c1,76.6%,67.3%,88.4,67%,50.7%,23.6%,54.8,89.9%,77.9%,71.9%,9.8% (active),86.2%,40%,55,65%,38.6%,90.7%,-10.9% (active),43.5%
CCOc1ccc(NC2=C(Cl)C(=O)c3nc(C)ccc3C2=O)cc1,-61% (active),-52.6% (active),32.4,72.1%,13.4%,-61.6% (active),46.2,8.39% (active),98.2%,-92.7% (active),-4.17% (active),-90.6% (active),-71.7% (active),32.3,51%,-58.8% (active),-89.2% (active),,
Cc1ccc2sc3c(c2c1)OC(N)=C(C#N)C3c1cccc(F)c1 (configuration not stated),22.4%,-22.2% (active),42.5,9.3% (active),-13.4% (active),-33.7% (active),11.5,11.7%,-40.3% (active),-9.41% (active),7.14% (active),43.3%,23.5%,25.8,1.52% (active),-1.16% (active),60.8%,-30.8% (active),0.753% (active)
CC1=N[C@@H]2CN(C(=O)OC(C)(C)C)C[C@@H]2n2c1cc1ccccc1c2=O,93.7%,99.5%,98.6,97.9%,109%,98.6%,103,102%,107%,111%,97.8%,107%,96.1%,99.5,108%,99.3%,108%,110%,97.7%
O=S(=O)(Nc1ccc2c(c1)OCO2)c1ccc(-c2cnc(C3CC3)o2)cc1,42%,55.9%,64.5,43.3%,23.5%,34.4%,43.8,46.2%,35.3%,44.6%,12.3%,46.2%,46.2%,53.6,9.2% (active),33%,55%,34.9%,22.8%
N#Cc1cn(Cc2ccc(Cl)cc2Cl)c(C(=O)c2ccc(Br)cc2)c1N,93.8%,75.6%,95,82.6%,95.9%,91.2%,98.2,99.1%,114%,99.7%,94.9%,,88.2%,92.7,83.7%,81.4%,92.1%,95.8%,98%
